# From paper PMC7862700, “An all-to-all approach to the identification of sequence-specific readers for epigenetic DNA modifications on cytosine”
# Columns and labels:
# Test in all cases: DAPPL (digital affinity profiling via proximity ligation, sequencing); 10 mM Tris-HCl pH 7.5, 50 mM NaCl, 1 mM DTT, 4% glycerol, room temperature, 30 min; GST-TFs on glutathione beads, 16-mer random dsDNA library, 0.1% formaldehyde crosslink after washing; high values mean tight binding
# Details in all cases: protein: recombinant; tags: N-terminal GST; dsDNA, one strand shown
# [1] = biological target: T1, FEV (Homo sapiens, UniProt Q99581 1-238)
# T1 sequence: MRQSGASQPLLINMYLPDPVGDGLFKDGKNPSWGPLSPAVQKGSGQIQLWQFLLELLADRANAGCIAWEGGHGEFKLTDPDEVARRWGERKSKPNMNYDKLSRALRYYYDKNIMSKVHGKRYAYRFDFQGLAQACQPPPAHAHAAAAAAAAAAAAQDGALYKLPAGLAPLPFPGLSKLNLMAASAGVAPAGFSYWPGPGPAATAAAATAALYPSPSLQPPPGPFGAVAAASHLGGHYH
# Method in brief: (§1)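 Binding signal is given per hexamer as its read frequency for a factor divided by its frequency in the tag-only sample. GST-fused human transcription factors were expressed in yeast, captured on glutathione beads, barcoded with DNA and pooled with that sample, then incubated with 200 nmole of a 16-mer random double-stranded DNA library in Tris/NaCl/DTT/glycerol buffer for 30 min at room temperature. The pools were then washed, crosslinked, proximity-ligated, amplified by PCR and sequenced on an Illumina NextSeq500.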
# [2] = biological target: ETV5 (Homo sapiens, UniProt P41161 1-510)
# Method in brief: as §1
# [3] = biological target: T2, SPIC (Homo sapiens, UniProt Q8N5J4 1-248)
# T2 sequence: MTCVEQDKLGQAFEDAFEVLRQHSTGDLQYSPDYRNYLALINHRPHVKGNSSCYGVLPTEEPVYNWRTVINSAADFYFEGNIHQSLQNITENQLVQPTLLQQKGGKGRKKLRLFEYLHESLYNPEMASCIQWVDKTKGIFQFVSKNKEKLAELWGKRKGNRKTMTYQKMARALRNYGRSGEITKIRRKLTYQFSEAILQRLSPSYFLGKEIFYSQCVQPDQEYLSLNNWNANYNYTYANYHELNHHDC
# Method in brief: as §1
# [4] = biological target: ELF4 (Homo sapiens, UniProt Q99607 1-663)
# Method in brief: as §1
# [5] = biological target: T3, ELK4 (Homo sapiens, UniProt P28324-2 1-405)
# T3 sequence: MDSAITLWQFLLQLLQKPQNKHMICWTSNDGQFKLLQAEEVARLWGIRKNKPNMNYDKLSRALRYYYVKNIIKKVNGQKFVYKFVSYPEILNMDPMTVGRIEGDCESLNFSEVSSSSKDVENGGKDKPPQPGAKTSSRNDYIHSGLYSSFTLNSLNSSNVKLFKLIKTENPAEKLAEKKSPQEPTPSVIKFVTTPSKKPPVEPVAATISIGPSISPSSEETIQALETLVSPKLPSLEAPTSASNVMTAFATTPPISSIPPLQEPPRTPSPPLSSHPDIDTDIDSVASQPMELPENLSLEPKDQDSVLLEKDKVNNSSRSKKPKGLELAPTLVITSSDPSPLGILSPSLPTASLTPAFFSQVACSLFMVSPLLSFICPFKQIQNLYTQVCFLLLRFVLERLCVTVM
# Method in brief: as §1
# [6] = biological target: T4, ETV2 (Homo sapiens, UniProt O00321 1-342)
# T4 sequence: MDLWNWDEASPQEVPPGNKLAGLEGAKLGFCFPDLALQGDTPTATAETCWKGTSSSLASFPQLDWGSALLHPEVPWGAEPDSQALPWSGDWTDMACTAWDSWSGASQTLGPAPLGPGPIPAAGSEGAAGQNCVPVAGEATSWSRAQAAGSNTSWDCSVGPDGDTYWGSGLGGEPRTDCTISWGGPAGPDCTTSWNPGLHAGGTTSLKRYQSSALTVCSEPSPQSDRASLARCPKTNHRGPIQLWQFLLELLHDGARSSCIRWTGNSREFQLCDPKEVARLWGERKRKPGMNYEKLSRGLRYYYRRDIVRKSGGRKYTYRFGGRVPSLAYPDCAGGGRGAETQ
# Method in brief: as §1
# [7] = biological target: T5, ELF3 (Homo sapiens, UniProt P78545 1-371)
# T5 sequence: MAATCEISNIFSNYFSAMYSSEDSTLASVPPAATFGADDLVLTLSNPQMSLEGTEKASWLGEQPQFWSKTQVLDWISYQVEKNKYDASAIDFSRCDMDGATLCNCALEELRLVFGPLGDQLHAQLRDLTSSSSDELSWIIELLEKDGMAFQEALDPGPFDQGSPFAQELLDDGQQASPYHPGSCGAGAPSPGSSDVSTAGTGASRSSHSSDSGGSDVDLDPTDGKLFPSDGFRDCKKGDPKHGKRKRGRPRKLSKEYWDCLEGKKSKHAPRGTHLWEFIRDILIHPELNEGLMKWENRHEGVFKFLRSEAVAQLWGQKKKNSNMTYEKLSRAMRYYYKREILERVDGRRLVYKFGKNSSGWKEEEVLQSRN
# Method in brief: as §1
# [8] = biological target: ETV1 (Homo sapiens, UniProt P50549 1-477)
# Method in brief: as §1
# [9] = biological target: T6, ERF (Homo sapiens, UniProt P50548 1-548)
# T6 sequence: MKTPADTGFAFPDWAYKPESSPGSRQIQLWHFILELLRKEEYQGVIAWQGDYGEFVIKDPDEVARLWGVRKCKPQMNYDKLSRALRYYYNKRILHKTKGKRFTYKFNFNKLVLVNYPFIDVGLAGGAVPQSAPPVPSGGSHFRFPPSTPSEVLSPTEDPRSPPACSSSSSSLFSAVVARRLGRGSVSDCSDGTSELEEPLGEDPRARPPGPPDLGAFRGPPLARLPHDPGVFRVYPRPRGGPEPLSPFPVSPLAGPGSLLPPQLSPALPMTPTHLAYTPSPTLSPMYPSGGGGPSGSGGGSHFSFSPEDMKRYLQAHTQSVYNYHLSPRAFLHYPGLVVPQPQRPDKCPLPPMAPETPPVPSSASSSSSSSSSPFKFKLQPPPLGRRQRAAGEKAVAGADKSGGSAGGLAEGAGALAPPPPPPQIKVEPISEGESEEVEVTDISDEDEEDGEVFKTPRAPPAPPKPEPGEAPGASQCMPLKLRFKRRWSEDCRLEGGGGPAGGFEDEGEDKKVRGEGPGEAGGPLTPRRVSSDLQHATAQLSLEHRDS
# Method in brief: as §1
# [10] = biological target: T7, ETV3L (Homo sapiens, UniProt Q6ZN32 1-361)
# T7 sequence: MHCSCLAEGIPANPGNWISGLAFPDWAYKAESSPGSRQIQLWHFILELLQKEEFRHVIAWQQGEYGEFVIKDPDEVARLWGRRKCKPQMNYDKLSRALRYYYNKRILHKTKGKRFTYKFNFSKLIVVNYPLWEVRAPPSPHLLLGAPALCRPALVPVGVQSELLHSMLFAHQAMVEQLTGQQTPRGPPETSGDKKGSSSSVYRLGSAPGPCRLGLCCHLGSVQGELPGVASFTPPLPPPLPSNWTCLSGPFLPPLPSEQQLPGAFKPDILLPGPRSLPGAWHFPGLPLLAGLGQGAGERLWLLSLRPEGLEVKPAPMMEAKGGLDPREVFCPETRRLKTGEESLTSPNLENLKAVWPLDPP
# Method in brief: as §1
# [11] = biological target: T8, ETS2 (Homo sapiens, UniProt P15036 1-469)
# T8 sequence: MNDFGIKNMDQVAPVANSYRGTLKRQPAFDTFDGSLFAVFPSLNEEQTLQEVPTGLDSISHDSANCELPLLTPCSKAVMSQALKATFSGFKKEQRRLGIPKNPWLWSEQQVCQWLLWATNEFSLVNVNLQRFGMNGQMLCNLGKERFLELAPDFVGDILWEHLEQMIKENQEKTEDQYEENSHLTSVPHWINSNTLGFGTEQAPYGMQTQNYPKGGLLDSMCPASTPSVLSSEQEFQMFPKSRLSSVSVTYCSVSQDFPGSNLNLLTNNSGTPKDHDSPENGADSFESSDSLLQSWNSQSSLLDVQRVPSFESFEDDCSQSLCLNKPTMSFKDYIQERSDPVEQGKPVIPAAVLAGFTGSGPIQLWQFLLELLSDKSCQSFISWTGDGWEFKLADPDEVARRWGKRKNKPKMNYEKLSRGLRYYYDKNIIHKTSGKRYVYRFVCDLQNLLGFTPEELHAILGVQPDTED
# Method in brief: as §1
# [12] = biological target: T9, SPDEF (Homo sapiens, UniProt O95238 1-335)
# T9 sequence: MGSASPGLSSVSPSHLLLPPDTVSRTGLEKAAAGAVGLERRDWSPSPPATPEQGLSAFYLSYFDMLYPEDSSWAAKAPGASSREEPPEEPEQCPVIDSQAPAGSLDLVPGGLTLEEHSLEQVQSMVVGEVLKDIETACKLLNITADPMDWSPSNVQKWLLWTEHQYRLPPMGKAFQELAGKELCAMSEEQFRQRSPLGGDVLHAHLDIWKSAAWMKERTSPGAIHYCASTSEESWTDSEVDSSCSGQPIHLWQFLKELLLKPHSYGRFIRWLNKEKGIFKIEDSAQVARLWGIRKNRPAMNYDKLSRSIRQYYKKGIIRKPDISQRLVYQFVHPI
# Method in brief: as §1
# [13] = biological target: T10, ETV7 (Homo sapiens, UniProt Q9Y603 1-341)
# T10 sequence: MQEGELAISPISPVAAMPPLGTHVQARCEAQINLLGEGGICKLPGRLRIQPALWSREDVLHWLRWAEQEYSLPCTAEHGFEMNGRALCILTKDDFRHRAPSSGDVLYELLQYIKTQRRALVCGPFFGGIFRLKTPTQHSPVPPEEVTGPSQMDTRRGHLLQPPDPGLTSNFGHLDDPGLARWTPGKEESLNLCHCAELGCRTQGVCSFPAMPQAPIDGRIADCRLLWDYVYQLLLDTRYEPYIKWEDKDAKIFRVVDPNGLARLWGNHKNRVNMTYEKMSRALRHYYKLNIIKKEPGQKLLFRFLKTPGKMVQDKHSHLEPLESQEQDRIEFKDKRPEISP
# Method in brief: as §1
# [14] = biological target: T11, ELF5 (Homo sapiens, UniProt Q9UKW6-2 1-255)
# T11 sequence: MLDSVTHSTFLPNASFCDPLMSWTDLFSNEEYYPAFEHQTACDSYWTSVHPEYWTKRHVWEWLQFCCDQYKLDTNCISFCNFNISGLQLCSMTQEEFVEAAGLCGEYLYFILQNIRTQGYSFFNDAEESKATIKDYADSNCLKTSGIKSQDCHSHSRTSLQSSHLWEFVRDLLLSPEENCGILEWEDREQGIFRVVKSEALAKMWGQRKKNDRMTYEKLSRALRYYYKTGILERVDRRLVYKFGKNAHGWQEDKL
# Method in brief: as §1
# [15] = biological target: T12, ETV3 (Homo sapiens, UniProt P41162-2 1-143)
# T12 sequence: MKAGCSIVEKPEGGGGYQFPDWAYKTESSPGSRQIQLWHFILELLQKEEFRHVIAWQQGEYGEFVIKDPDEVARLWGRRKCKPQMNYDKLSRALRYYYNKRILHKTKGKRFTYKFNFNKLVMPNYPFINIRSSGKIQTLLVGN
# Method in brief: as §1
# [16] = biological target: ETV6 (Homo sapiens, UniProt P41212 1-452)
# Method in brief: as §1
# Sequence of ETV1 (P50549 whole entry): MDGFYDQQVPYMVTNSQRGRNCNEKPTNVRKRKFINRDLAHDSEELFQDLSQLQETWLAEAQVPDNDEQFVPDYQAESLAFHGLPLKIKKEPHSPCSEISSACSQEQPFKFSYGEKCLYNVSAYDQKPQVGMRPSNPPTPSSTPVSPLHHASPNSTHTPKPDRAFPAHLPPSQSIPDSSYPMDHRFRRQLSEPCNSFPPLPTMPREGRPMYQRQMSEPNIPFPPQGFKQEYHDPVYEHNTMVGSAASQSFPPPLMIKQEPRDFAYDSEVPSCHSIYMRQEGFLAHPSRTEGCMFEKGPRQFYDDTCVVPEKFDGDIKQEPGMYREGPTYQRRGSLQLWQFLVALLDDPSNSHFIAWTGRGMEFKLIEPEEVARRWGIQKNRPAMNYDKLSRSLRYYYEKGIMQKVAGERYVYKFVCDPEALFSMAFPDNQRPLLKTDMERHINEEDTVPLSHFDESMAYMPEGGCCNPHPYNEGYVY
# Sequence of ELF4 (Q99607 whole entry): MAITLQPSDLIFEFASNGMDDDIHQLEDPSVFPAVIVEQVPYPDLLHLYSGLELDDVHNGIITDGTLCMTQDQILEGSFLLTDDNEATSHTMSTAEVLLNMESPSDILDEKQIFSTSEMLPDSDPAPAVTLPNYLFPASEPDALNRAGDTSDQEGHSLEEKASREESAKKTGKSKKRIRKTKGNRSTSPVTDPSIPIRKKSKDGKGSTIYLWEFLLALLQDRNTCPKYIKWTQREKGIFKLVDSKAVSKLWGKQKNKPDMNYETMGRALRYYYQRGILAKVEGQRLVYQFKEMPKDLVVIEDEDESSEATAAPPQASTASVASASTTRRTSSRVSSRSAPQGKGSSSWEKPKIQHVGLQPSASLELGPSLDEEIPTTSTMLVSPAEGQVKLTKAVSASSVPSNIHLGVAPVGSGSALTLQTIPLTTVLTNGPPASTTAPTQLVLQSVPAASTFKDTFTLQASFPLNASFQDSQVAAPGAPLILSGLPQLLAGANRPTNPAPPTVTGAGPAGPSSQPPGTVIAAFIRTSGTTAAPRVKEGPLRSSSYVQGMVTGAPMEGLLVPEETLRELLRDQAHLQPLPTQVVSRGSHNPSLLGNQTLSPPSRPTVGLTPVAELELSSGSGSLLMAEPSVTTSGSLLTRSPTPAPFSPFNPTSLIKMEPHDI
# Sequence of ETV6 (P41212 whole entry): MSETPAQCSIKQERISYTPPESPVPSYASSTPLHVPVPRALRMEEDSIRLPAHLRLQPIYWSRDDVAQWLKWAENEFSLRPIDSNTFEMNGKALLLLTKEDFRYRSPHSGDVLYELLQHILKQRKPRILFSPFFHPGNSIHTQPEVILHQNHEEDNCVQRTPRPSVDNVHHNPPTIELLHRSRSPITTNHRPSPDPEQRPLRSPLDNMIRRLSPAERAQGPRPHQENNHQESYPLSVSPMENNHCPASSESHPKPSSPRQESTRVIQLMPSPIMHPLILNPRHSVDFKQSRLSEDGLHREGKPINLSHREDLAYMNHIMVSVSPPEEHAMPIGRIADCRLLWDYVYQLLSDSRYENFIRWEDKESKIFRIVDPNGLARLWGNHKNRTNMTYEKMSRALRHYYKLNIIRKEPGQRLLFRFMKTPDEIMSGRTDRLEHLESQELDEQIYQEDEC
# Sequence of ETV5 (P41161 whole entry): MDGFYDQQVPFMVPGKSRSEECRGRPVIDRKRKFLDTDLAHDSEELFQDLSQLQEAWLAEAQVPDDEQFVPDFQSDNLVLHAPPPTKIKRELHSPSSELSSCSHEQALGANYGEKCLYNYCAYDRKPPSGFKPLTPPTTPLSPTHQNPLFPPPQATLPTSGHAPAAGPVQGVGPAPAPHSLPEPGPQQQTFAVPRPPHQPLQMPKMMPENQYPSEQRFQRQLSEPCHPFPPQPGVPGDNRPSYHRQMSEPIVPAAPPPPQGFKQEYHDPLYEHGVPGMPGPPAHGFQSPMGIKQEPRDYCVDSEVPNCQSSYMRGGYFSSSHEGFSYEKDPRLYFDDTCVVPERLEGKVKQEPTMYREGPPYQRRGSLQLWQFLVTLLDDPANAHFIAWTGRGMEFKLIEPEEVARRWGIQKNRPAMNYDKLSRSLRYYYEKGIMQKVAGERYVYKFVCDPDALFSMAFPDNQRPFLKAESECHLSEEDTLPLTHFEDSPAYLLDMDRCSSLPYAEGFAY
Sequence,binding signal [1],binding signal [2],binding signal [3],binding signal [4],binding signal [5],binding signal [6],binding signal [7],binding signal [8],binding signal [9],binding signal [10],binding signal [11],binding signal [12],binding signal [13],binding signal [14],binding signal [15],binding signal [16]
TGCACC,"1.23 fold enrichment (6-mer frequency, TF over GST control)","1.12 fold enrichment (6-mer frequency, TF over GST control)","1.14 fold enrichment (6-mer frequency, TF over GST control)","1.19 fold enrichment (6-mer frequency, TF over GST control)","1.3 fold enrichment (6-mer frequency, TF over GST control)","1.13 fold enrichment (6-mer frequency, TF over GST control)","1.21 fold enrichment (6-mer frequency, TF over GST control)","1.13 fold enrichment (6-mer frequency, TF over GST control)","1.21 fold enrichment (6-mer frequency, TF over GST control)","1.21 fold enrichment (6-mer frequency, TF over GST control)","1.08 fold enrichment (6-mer frequency, TF over GST control)","1.2 fold enrichment (6-mer frequency, TF over GST control)","1.02 fold enrichment (6-mer frequency, TF over GST control)","1.16 fold enrichment (6-mer frequency, TF over GST control)","1.24 fold enrichment (6-mer frequency, TF over GST control)","1.19 fold enrichment (6-mer frequency, TF over GST control)"
GACATC,"1.73 fold enrichment (6-mer frequency, TF over GST control)","1.3 fold enrichment (6-mer frequency, TF over GST control)","1.26 fold enrichment (6-mer frequency, TF over GST control)","1.26 fold enrichment (6-mer frequency, TF over GST control)","1.34 fold enrichment (6-mer frequency, TF over GST control)","1.31 fold enrichment (6-mer frequency, TF over GST control)","1.23 fold enrichment (6-mer frequency, TF over GST control)","1.33 fold enrichment (6-mer frequency, TF over GST control)","1.22 fold enrichment (6-mer frequency, TF over GST control)","1.27 fold enrichment (6-mer frequency, TF over GST control)","1.31 fold enrichment (6-mer frequency, TF over GST control)","1.57 fold enrichment (6-mer frequency, TF over GST control)","1.31 fold enrichment (6-mer frequency, TF over GST control)","1.35 fold enrichment (6-mer frequency, TF over GST control)","1.33 fold enrichment (6-mer frequency, TF over GST control)","1.33 fold enrichment (6-mer frequency, TF over GST control)"
ACGACA,"1.14 fold enrichment (6-mer frequency, TF over GST control)","1.11 fold enrichment (6-mer frequency, TF over GST control)","1.18 fold enrichment (6-mer frequency, TF over GST control)","1.22 fold enrichment (6-mer frequency, TF over GST control)","1.16 fold enrichment (6-mer frequency, TF over GST control)","1.1 fold enrichment (6-mer frequency, TF over GST control)","1.22 fold enrichment (6-mer frequency, TF over GST control)","1.18 fold enrichment (6-mer frequency, TF over GST control)","1.11 fold enrichment (6-mer frequency, TF over GST control)","1.12 fold enrichment (6-mer frequency, TF over GST control)","1.12 fold enrichment (6-mer frequency, TF over GST control)","1.26 fold enrichment (6-mer frequency, TF over GST control)","1.05 fold enrichment (6-mer frequency, TF over GST control)","1.18 fold enrichment (6-mer frequency, TF over GST control)","1.08 fold enrichment (6-mer frequency, TF over GST control)","1.22 fold enrichment (6-mer frequency, TF over GST control)"
